In PubChem BioAssay (NCATS):
Results filed as inconclusive are left out. Entries that show only a call come without a potency. Unmarked numbers belong to inactive results. Active and inactive are the calls of the source. Unless noted, calls follow the shape of the dose curve; as a rule, active = well fitted curve in the direction sought with a large enough effect in the repeat runs; inconclusive = weak or mixed curves; inactive = no such curve, though single readings can be large; an effect the other way counts as inactive or inconclusive.

Legend:
[1] = A High-Content qHTS Against Drug Library for the Identification of Small Molecules that Inhibit DYT1 Early Onset Primary Dystonia-Associated Cell Pathology (AID 1645839; calls by dose curve; also: series mostly up to about 46 µM)
Method in brief: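 High-content imaging quantified EGFP-TorsinA mislocalization in HEK293-derived cells inducibly expressing DYT1 mutant torsinA, after 48 h exposure to compound given together with tetracycline induction. Cell count served as a toxicity channel alongside %pathology.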

[2] = target: Cytochrome P450 2D6 (Homo sapiens) (UniProt P10635); experiment: Cytochrome P450 family 2 subfamily D member 6 (CYP2D6) small molecule antagonists: luciferase biochemical (cell-free) qHTS assay (AID 1645840); also: nearly all actives have a fitted effect of over 55% in size; also: potency is read from the fitted curve at half-maximal effect
Cytochrome P450 2D6 (Homo sapiens), sequence (P10635 whole entry, looked up): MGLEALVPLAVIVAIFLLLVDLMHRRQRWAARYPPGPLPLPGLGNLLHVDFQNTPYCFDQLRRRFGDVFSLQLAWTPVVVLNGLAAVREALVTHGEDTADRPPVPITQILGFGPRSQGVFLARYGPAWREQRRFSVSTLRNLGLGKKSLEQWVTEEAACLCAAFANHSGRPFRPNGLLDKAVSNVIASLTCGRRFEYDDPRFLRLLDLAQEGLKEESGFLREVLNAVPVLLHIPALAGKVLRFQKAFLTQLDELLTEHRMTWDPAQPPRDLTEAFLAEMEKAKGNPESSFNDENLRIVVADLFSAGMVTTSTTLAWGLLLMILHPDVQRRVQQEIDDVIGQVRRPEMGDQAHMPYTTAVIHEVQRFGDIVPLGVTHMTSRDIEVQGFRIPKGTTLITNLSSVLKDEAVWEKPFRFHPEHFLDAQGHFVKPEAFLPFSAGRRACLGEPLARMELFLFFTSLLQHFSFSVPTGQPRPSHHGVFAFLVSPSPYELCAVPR
Method in brief: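 P450-Glo CYP2D6 system: proluciferin substrate converted by enzyme to luciferin, read by luminescence proportional to activity. Enzyme-substrate mix with compound 10 min at room temperature, then NADPH regeneration 1 h before detection reagent.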

[3] = target: Cytochrome P450 2C9 (Homo sapiens) (UniProt P11712); experiment: Cytochrome P450 family 2 subfamily C member 9 (CYP2C9) small molecule antagonists: luciferase biochemical (cell-free) qHTS assay (AID 1645842); also: nearly all actives have a fitted effect of over 55% in size; also: potency is read from the fitted curve at half-maximal effect
Cytochrome P450 2C9 (Homo sapiens), sequence (P11712 whole entry, looked up): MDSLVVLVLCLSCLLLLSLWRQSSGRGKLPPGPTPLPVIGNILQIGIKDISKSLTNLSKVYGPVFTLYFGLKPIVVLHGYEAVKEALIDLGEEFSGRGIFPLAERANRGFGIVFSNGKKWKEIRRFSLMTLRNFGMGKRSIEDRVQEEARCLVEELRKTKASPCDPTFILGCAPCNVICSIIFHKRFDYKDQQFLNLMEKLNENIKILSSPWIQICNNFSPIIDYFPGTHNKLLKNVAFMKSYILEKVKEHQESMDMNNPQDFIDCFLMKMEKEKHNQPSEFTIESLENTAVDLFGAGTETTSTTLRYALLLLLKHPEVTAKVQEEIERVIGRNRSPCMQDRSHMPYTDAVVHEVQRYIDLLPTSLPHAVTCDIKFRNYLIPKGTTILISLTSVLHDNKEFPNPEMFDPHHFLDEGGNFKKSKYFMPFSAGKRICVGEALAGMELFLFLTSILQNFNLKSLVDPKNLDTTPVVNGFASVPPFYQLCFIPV
Method in brief: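 P450-Glo CYP2C9 system: proluciferin substrate with enzyme in mix containing 0.4% BSA, 10 min at room temperature, then NADPH regeneration solution added and incubated 1 h at 37C. Detection reagent stopped reaction; luminescence read after 20 min as RLU.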

[4] = Primary qHTS for inhibitors of nuclear receptor binding SET domain protein 2 (NSD2) in an isogenic RCH-ACV NSD2 p.E1099K mutant (9B) (AID 1645876; active = well fitted curve in the direction sought with a large enough effect; an effect the other way counts as inactive or inconclusive; also: nearly all actives have a fitted effect of over 70% in size; also: potency is read from the fitted curve at half-maximal effect)
[5] = Primary qHTS for inhibitors of nuclear receptor binding SET domain protein 2 (NSD2) in an RCH-ACV wild type WT cells (2C) (AID 1645877; active = well fitted curve in the direction sought with a large enough effect; an effect the other way counts as inactive or inconclusive; also: nearly all actives have a fitted effect of over 70% in size)
[6] = target: Cytochrome P450 3A4 (Homo sapiens) (UniProt P08684); experiment: Cytochrome P450 family 3 subfamily A member 4 (CYP3A4) small molecule antagonists: luciferase qHTS assay (AID 1645841); also: nearly all actives have a fitted effect of over 45% in size
Cytochrome P450 3A4 (Homo sapiens), sequence (P08684 whole entry, looked up): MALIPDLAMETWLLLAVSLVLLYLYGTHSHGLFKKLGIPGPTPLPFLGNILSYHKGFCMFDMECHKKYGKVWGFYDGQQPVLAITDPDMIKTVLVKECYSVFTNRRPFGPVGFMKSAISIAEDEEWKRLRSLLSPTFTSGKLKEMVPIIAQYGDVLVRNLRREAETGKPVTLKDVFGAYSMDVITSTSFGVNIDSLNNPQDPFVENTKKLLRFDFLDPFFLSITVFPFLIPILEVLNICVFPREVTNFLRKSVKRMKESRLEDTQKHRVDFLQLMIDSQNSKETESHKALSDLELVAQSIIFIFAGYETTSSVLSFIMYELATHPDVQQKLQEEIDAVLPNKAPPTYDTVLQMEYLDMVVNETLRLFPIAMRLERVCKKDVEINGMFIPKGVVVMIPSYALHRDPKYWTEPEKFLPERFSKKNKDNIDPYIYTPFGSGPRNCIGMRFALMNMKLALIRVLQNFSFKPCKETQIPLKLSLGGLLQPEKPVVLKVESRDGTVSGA
Method in brief: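 Luminescent CYP3A4 activity readout: compounds plus enzyme-substrate mix 10 min at room temperature, reaction started with NADPH regenerating system for 1 h, stopped with detection reagent, read after 20 min. Ketoconazole served as control.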

With `CCOC(=O)c1c(N)sc2c1CCN(Cc1ccccc1)C2` the Potency [1] was “inactive”, the Potency [2] was 0.0098 µM (active) and the Potency [3] was 8.71 µM (active). For the same compound, the Potency [4] was 16.8 µM (active).

In the case of `COc1cc(NS(=O)(=O)c2ccc(N)cc2)ncn1`, the Potency [1] is reported as “inactive”, the Potency [2] is reported as “inactive” and the Potency [3] is reported as “inactive”.

With `O=C(Nc1cccc(C2=NCCN2)c1)Nc1cccc(C2=NCCN2)c1` the Potency [1] was “inactive”, the Potency [2] was “inactive” and the Potency [3] was “inactive”. For the same compound, the Potency [4] was 10.3 µM (active).

For `C/C=C/c1ccc(O)c(OC)c1`, the Potency [1] was “inactive”, the Potency [2] was “inactive” and the Potency [3] was 2.19 µM (active).

In the case of `CCCc1ncc(C[n+]2ccccc2C)c(N)n1`, the Potency [1] is reported as “inactive”, the Potency [2] is reported as “inactive” and the Potency [3] is reported as “inactive”.

With `Nc1ccc(C(=O)NCC(=O)O)cc1` the Potency [1] was “inactive”, the Potency [2] was “inactive” and the Potency [3] was “inactive”. For the same compound, the Potency [4] was “inactive”.

For `Cc1cc(-c2ccccc2)nnc1NCCN1CCOCC1`, the Potency [1] was “inactive”, the Potency [2] was 4.9 µM (active) and the Potency [3] was “inactive”. For the same compound, the Potency [4] was “inactive” and the Potency [5] was “inactive”.

In the case of `O=C(Oc1cccc2cccnc12)c1ccccc1`, the Potency [1] is reported as “inactive”, the Potency [2] is reported as “inactive” and the Potency [3] is reported as “inactive”. The Potency [4] was “inactive”.

For `NC(=O)C1(N2CCCCC2)CCN(CCCC(=O)c2ccc(F)cc2)CC1`, the Potency [1] was “inactive”, the Potency [2] was 4.36 µM (active) and the Potency [6] was “inactive”. For the same compound, the Potency [3] was “inactive”, the Potency [4] was “inactive” and the Potency [5] was “inactive”.

In the case of `COc1cc(C(=S)N2CCOCC2)ccc1O`, the Potency [1] is reported as “inactive”, the Potency [2] is reported as “inactive” and the Potency [3] is reported as “inactive”.

In the case of `CCCCNc1ccc(C(=O)OCCOCCOCCOCCOCCOCCOCCOCCOCCOC)cc1`, the Potency [1] is reported as “inactive”, the Potency [2] is reported as “inactive” and the Potency [3] is reported as 6.92 µM (active).

In the case of `CCCCN=C(N)N=C(N)N`, the Potency [1] is reported as “inactive”.

In the case of `Cc1cc2c(OCC(CNC(C)(C)C)OC(=O)c3ccccc3)cccc2[nH]1` (configuration not stated), the Potency [1] is reported as “inactive”, the Potency [2] is reported as 0.246 µM (active) and the Potency [3] is reported as 3.47 µM (active). The Potency [4] was “inactive”.

For `N[C@H](C(=O)O)[C@@H](O)c1ccc(O)c(O)c1`, the Potency [1] was “inactive”, the Potency [2] was “inactive” and the Potency [3] was “inactive”. The Potency [4] was “inactive”.

With `CC(C)n1c(/C=C/[C@@H](O)C[C@@H](O)CC(=O)O)c(-c2ccc(F)cc2)c2ccccc21` the Potency [1] was “inactive” and the Potency [2] was “inactive”.

For `N#CCC(=O)NN`, the Potency [1] was “inactive”, the Potency [2] was “inactive” and the Potency [3] was “inactive”. The Potency [4] was “inactive”.
